# In PubChem BioAssay AID2685 (National Center for Advancing Translational Sciences (NCATS), 2010):
# The campaign covered roughly 320,000 compounds. About 2,100 (0.66%) were called active. Roughly 53% stayed inconclusive and do not appear here. Calls come from the whole dose curve; as a rule, active = well fitted inhibition curve with a large enough effect in the signal ratio, with a control signal flat (not every such curve was filed as active); inconclusive = small, poorly fitted or top-dose-only effect, or effect the other way, or a change in a side signal; inactive = flat fitted curve, though single readings scatter; the % refers to the signal ratio. For the sample, actives were picked, then their nearest neighbours and some compounds at random.
# Assay: qHTS Assay for Lipid Storage Modulators in Drosophila S3 Cells;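 for cell number change: cells counted by Cell Tracker Red CMTPX staining in the red channel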
# Details: BODIPY lipid droplet fluorescence, 18-24 h, cells fed with added oleic acid; cell number change: measured here: cell count max response; series mostly up to 46.1 µM
# Procedure, shortened: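 Drosophila S3 cells loaded with oleic acid (400 uM, as added) and compounds at several concentrations; lipid droplets imaged by 488-nm laser-scanning cytometry, 500–530 nm intensity and object ratio to cell channel. Percent activity normalized to 20 uM Triacsin C.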
# Potency is the fitted concentration of half-maximal effect.
Compound,Potency,cell number change
O=C(NCCc1ccncc1)Nc1ccc(F)cc1,inactive,5.19%
COc1ccc(OCC(=O)OCC(=O)NC2CCCCC2C)cc1 (configuration not stated),inactive,5.06%
CCCCc1ccc(CC(=O)Nc2cc(S(=O)(=O)N3CCOCC3)ccc2O)cc1,20.6 µM (active),-16.2%
CC12CCC(c3c(C(=O)N4CCOCC4)nn(-c4ccccc4)c31)C2(C)C (configuration not stated),inactive,15.9%
Cc1ccc(OCc2ccc(C(=O)NCC3CCCO3)cc2)cc1C (configuration not stated),10.3 µM (active),-8.64%
COc1ccc(N2CCN(C(c3ccc4ncccc4c3)c3nnnn3C(C)C)CC2)cc1 (configuration not stated),inactive,3.49%
Cc1ccc(S(=O)(=O)NCC(=O)OCc2cc(=O)oc3c(C)c(C)ccc23)cc1C,inactive,11.5%
Cc1cc(C(=O)N2CCc3c([nH]c4ccccc34)C2c2cccc(Cl)c2)nn1C (configuration not stated),inactive,-10.9%
CCc1cc(C(=O)OC)c(NC(=O)CN2CCN(C(=O)c3ccco3)CC2)s1,inactive,13.8%
Cc1ccc(NS(=O)(=O)c2ccc3c(c2)NC(=O)CO3)c(C)c1,inactive,-9.44%
O=C(Nc1ccc(N2CCOCC2)cc1)c1ccc([N+](=O)[O-])o1,inactive,-16.7%
O=C(CN1CCN(S(=O)(=O)N2CCOCC2)CC1)Nc1cc(Cl)cc(Cl)c1,inactive,10%
Cc1ccc(-n2c(C)cc(/C=N/NC(=O)c3ccncc3)c2C)cc1,inactive,
COc1ccc(NC(=O)Nc2nnc(Cc3ccc(F)cc3)s2)cc1,inactive,-7.21%
COc1ccc(-c2csc3ncnc(N4CCN(S(=O)(=O)c5ccccc5C#N)CC4)c23)cc1,7.31 µM (active),-21.2%
CN(C)S(=O)(=O)c1cccc(NC(=O)c2cncc(Br)c2)c1,inactive,
CC(=O)N1CCN(S(=O)(=O)c2cccc(C(=O)OCc3cccc(F)c3)c2)CC1,6.51 µM (active),-11.8%
CCOCCCNC(c1ccccc1)c1ccncc1 (configuration not stated),inactive,7.02%
Cc1c(N)cc(N)cc1C(=O)O,inactive,

Compound,Potency,cell number change
COc1c(Br)cc(Br)cc1C(=O)O,20.6 µM (active),-14.5%
CC(Sc1cccc(C(F)(F)F)c1)C(=O)NC(N)=O (configuration not stated),inactive,10.6%
O=C(CCCN1C(=O)S/C(=C/c2ccccc2)C1=S)Nc1ccc(C(=O)O)cc1,inactive,10.3%
COc1ccc(S(=O)(=O)N2CCCC2C(=O)Nc2ccc(C(C)=O)cc2)cc1 (configuration not stated),inactive,-11.3%
Cc1ccc(S(=O)(=O)c2nc(-c3ccccc3Cl)oc2NCCCN2CCOCC2)cc1,inactive,
CCOC(=O)Cc1csc(N/N=C/c2ccc(C(F)(F)F)cc2)n1,inactive,-3.51%
CC(C)n1c(SCC(=O)N2CCN(C)CC2)nc2c1c(=O)n(C)c(=O)n2C,inactive,1.32%
COCCNS(=O)(=O)c1ccc(-c2ccc(Cl)cc2)cc1,inactive,8.47%
CCC(C)(C)NC(=O)C(c1ccc(F)cc1)N(CCOC)C(=O)CCC(=O)Nc1nccs1 (configuration not stated),14.6 µM (active),3.04%
O=C(NCc1ccco1)C1(c2ccc(Cl)cc2)CCCC1,inactive,17%
COc1ccc(OC)c(N=CC2=C(O)CC(C)(C)CC2=O)c1,inactive,25.1%
O=C(NC1CCCC1)C(c1ccc(Cl)cc1)N(C(=O)c1csnn1)C1CC1 (configuration not stated),inactive,12.1%
COc1ccc2c(CCNC(N)=S)c[nH]c2c1,inactive,9.98%
O=C(C1CCN(S(=O)(=O)c2cnc[nH]2)CC1)N1CCN(Cc2ccc3c(c2)OCO3)CC1,5.8 µM (active),1.49%
O=C(NCC1CCCO1)c1ccc(NS(=O)(=O)c2cccc([N+](=O)[O-])c2)cc1 (configuration not stated),inactive,5.5%
CC(=O)Nc1nc(-c2cccs2)cs1,inactive,-17%
CC(C)C[C@H](NC(=O)c1nc[nH]c1C(=O)N(C)Cc1ccccc1)C(=O)OC(C)(C)C,inactive,-15.1%
CC(=O)Nc1ccc(OCC(=O)N2CCC(Cc3ccccc3)CC2)cc1,inactive,-1.18%
CCC1CN(C(=O)N2CCC(C(=O)NCc3ccccc3C)CC2)c2ccccc2O1 (configuration not stated),3.66 µM (active),-0.59%

Compound,Potency,cell number change
CCCCc1cc(=O)oc2c(C)c(OCC(=O)NCCN3CCOCC3)ccc12,8.2 µM (active),-17%
COc1ccc(CN(CC(=O)NC2CCCC2)C(=O)CCC(=O)Nc2nc(C)cs2)cc1,4.61 µM (active),2.99%
COc1ccccc1N(CC(=O)NCc1ccc(F)cc1)C(=O)CCC(=O)Nc1nccs1,inactive,-10.4%
CCCn1nc(C(=O)N2CCN(S(=O)(=O)c3ccc(C)c(C)c3)CC2)c2ccccc2c1=O,11.6 µM (active),29.1%
CS(=O)(=O)NN1C(=O)c2ccccc2NC1c1c[nH]c2ccccc12 (configuration not stated),inactive,15.5%
COc1ccc(-c2nc(CCNC(=O)c3ccc(Br)o3)cs2)cc1,inactive,29.2%
O=S(=O)(NNC(=S)Nc1ccc(S(=O)(=O)Nc2ncccn2)cc1)c1ccc(Br)cc1,inactive,4.32%
CCOc1ccc(C(=O)OCC(=O)N2CCCC2)cc1OCC,inactive,-21%
COc1ccc(-c2cc(=O)oc3c(C)c(OCC(=O)N(C)C)ccc23)cc1,inactive,
O=C(c1cc(COc2ccc(F)cc2Cl)on1)N1CCCC(OCc2cccnc2)C1 (configuration not stated),inactive,-4.29%
COc1ccc(CCNC(=O)c2ccc3c(c2)NC(=O)C(C(C)C)N3)cc1OC (configuration not stated),inactive,-27%
CC(=O)Nc1ccc(C(=O)/C=C/c2ccco2)cc1,inactive,-0.499%
O=C(Nc1nc2ccc([N+](=O)[O-])cc2s1)C1CCCO1 (configuration not stated),inactive,-16.8%
COc1cc(NCC(=O)Nc2cccc(S(=O)(=O)N3CCCCC3)c2)cc(OC)c1OC,inactive,-2.08%
O=C(c1cccc(Cl)c1)N1CCCC(C(=O)N2CCCCCC2)C1 (configuration not stated),inactive,-0.867%
O=C(/C=C/c1ccc(F)cc1)NCc1cccs1,inactive,12.4%
COc1ccc(-c2cc(C(=O)c3c(N)n(C)c(=O)n(C)c3=O)c3ccccc3n2)cc1,inactive,0.639%
CCCn1c(/C=N/Nc2nc3ccccc3[nH]2)nc2ccccc21,13 µM (active),-13.7%
